Results filed as inconclusive are left out. Calls of active or inactive are those of the source. Unless noted, calls follow the shape of the dose curve; as a rule, active = well fitted curve in the direction sought with a large enough effect in the repeat runs; inconclusive = weak or mixed curves; inactive = no such curve, though single readings can be large; an effect the other way counts as inactive or inconclusive.
Key:
[1] = qHTS assay to test for compound auto fluorescence at 535 nm (green) in HEK293 cells (AID 720680)
[2] = qHTS assay to test for compound auto fluorescence at 460 nm (blue) in HEK293 cell free culture (AID 720681)
In short: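 Compounds were added to cell-free DMEM with 10% FBS and fluorescence read directly. The blue channel used 405 nm excitation and 460 nm emission, with triamterene as the reference fluorophore.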

[3] = qHTS assay to test for compound auto fluorescence at 535 nm (green) in HEK293 cell free culture (AID 720682)
In short: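 No cells present: wells hold DMEM supplemented with 10% FBS, into which compound or vehicle is pinned. Green emission is then recorded (485 nm excitation, 535 nm emission) and scaled to fluorescein.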

[4] = qHTS assay to test for compound auto fluorescence at 590 nm (red) in HEK293 cell free culture (AID 720683)
In short: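 Cell-free wells of DMEM with 10% FBS received compound, and intrinsic fluorescence was read at excitation/emission 540/590 nm. Values expressed as equivalence to Rose Bengal sodium.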

[5] = qHTS assay to test for compound auto fluorescence at 590 nm (red) in HepG2 cell free culture (AID 720684)
In short: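 Auto fluorescence equivalency versus Rose Bengal sodium, red channel Ex/Em 540/590 nm; compounds in cell-free MEM/10% FBS; DMSO vehicle control.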

[6] = qHTS assay to test for compound auto fluorescence at 460 nm (blue) in HepG2 cell free culture (AID 720685)
In short: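 Cell-free plates of MEM plus 10% FBS received 23 nL compound or DMSO vehicle; blue-channel (405/460 nm) intensity scored against triamterene as reference fluorophore.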

[7] = qHTS assay to test for compound auto fluorescence at 535 nm (green) in HepG2 cell free culture (AID 720686)
[8] = qHTS assay to test for compound auto fluorescence at 460 nm (blue) in HepG2 cells (AID 720687)
In short: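 HepG2 cells in MEM with 10% FBS, attached overnight at 37 C, were exposed to compound or DMSO for 1 hr at 37 C, 5% CO2. Blue fluorescence was read at 405/460 nm, with triamterene as reference fluorophore.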

[9] = qHTS assay to identify small molecule antagonists of the glucocorticoid receptor (GR) signaling pathway - cell viability counter screen (AID 720693); also: nearly all actives have a fitted effect of over 55% in size; also: potency is read from the fitted curve at half-maximal effect
[10] = qHTS assay for identifying genotoxic compounds that show differential cytotoxicity against isogenic chicken DT40 cell lines with known DNA damage response pathways - wild type cell line (AID 743012); also: nearly all actives have a fitted effect of over 60% in size; also: potency is read from the fitted curve at half-maximal effect
In short: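 Endpoint: CellTiter-Glo luminescence, 30 min RT. Cells: wild type DT40, 300/well. Exposure: compounds in DMSO, 40 h, 37 C/5% CO2, after ~0.5 h pre-incubation.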

[11] = qHTS assay for identifying genotoxic compounds that show differential cytotoxicity against isogenic chicken DT40 cell lines with known DNA damage response pathways - Rev3 mutant cell line (AID 743014); also: nearly all actives have a fitted effect of over 55% in size; also: potency is read from the fitted curve at half-maximal effect
[12] = qHTS assay for identifying genotoxic compounds that show differential cytotoxicity against isogenic chicken DT40 cell lines with known DNA damage response pathways - Rad54/Ku70 mutant cell line (AID 743015); also: nearly all actives have a fitted effect of over 60% in size; also: potency is read from the fitted curve at half-maximal effect
[13] = qHTS assay to identify small molecule antagonists of the androgen receptor (AR) signaling pathway using the MDA cell line - cell viability counter screen (AID 743041; also: nearly all actives have a fitted effect of over 45% in size)
In short: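 Compound exposure lasted 16 h at 37C in MDA-kb2 AR-luc cells stimulated with R1881. Protease-based CellTiter-Fluor reagent was applied for the final 30 min and fluorescence measured.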

[14] = biological target: Glucocorticoid receptor (Homo sapiens) (UniProt P04150); experiment: qHTS assay to identify small molecule agonists of the glucocorticoid receptor (GR) signaling pathway (AID 720691; active = well fitted activation curve with a large enough effect in the signal ratio in the repeat runs, not every such curve was filed as active; the % refers to the signal ratio)
In short: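 Measures GR pathway activation through a GRE-beta-lactamase reporter stably integrated in HeLa cells, with 18 h compound treatment at 37 C and fluorescence detection using a FRET substrate.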

[15] = biological target: Glucocorticoid receptor (Homo sapiens) (UniProt P04150); experiment: qHTS assay to identify small molecule antagonists of the glucocorticoid receptor (GR) signaling pathway (AID 720692; active = well fitted inhibition curve with a large enough effect in the signal ratio in the repeat runs, not every such curve was filed as active; the % refers to the signal ratio)
In short: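 Tox21 10K library screened in concentration-response for blockade of dexamethasone (5 nM final)-induced GRE-bla reporter activity in HeLa cells; 18 h treatment, fluorescence read.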

[16] = qHTS assay to identify small molecule antagonists of the androgen receptor (AR) signaling pathway - cell viability counter screen (AID 743033; also: nearly all actives have a fitted effect of over 45% in size)
[17] = biological target: Androgen receptor (Homo sapiens) (UniProt P10275); experiment: qHTS assay to identify small molecule antagonists of the androgen receptor (AR) signaling pathway using the MDA cell line (AID 743042; also: nearly all actives have a fitted effect of over 55% in size)
In short: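 MDA-kb2 breast carcinoma cells carrying MMTV-luciferase (AR/GR responsive) were co-treated with compounds and the agonist R1881 for 16 h at 37C. Inhibition read as ONE-Glo luminescence; CellTiter-Fluor fluorescence measured in parallel for cytotoxicity.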

Measured: Potency

Chain of Glucocorticoid receptor (Homo sapiens) (P04150 whole entry, looked up): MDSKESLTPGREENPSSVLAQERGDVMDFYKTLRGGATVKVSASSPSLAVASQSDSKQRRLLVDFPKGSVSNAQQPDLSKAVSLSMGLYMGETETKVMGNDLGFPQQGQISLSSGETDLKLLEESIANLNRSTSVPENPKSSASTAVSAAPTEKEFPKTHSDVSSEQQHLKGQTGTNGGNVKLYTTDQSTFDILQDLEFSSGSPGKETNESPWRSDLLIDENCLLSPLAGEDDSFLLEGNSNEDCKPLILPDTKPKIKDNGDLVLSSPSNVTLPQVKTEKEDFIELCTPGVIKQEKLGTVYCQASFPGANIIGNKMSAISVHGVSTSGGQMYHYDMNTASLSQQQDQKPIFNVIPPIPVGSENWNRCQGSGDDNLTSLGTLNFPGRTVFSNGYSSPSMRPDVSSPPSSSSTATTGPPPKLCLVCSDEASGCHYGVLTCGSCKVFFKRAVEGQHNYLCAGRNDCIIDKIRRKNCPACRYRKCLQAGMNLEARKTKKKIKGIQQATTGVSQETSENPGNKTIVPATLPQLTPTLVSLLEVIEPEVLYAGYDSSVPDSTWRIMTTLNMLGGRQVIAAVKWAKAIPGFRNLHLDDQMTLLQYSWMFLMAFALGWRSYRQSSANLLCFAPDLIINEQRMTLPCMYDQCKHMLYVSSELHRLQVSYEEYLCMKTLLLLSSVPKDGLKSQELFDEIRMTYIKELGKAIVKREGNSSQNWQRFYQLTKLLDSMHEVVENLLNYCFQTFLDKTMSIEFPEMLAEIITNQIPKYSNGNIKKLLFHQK
Chain of Androgen receptor (Homo sapiens) (P10275 whole entry, looked up): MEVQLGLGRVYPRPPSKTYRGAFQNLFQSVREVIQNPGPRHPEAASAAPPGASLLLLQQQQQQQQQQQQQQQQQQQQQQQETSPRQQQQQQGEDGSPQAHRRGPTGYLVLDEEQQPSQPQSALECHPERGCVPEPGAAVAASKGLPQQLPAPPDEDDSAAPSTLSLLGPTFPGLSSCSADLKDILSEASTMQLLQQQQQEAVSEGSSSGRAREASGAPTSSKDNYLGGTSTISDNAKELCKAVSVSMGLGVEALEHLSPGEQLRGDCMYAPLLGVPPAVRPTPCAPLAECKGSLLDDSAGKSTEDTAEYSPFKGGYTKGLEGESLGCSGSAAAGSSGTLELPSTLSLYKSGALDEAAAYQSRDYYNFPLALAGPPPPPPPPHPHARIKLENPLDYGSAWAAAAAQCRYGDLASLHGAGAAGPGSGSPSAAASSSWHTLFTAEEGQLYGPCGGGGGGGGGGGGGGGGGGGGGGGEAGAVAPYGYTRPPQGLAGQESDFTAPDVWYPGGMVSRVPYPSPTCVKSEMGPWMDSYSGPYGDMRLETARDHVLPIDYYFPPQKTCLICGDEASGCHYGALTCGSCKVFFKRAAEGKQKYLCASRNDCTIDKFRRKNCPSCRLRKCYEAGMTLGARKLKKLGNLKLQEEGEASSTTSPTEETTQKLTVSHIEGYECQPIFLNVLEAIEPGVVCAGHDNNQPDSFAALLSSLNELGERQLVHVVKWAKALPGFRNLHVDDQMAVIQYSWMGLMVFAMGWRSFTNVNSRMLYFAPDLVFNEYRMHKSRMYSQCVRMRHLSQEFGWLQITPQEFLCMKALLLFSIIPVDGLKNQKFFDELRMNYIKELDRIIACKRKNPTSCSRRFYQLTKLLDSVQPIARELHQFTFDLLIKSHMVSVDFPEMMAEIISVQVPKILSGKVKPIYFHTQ

CC(C)C[C@H](NC(=O)[C@H](CCc1ccccc1)NC(=O)CN1CCOCC1)C(=O)N[C@@H](Cc1ccccc1)C(=O)N[C@@H](CC(C)C)C(=O)[C@@]1(C)CO1
active: [9] 5350 nM | [10] 11.9 nM | [11] 16.8 nM | [12] 11.9 nM
not listed: [14] | [15] | [16] | [17]
inactive: all other assays above

CCC(C)COC(=O)CC(C)C (stereo not given)
active: [10] 68600 nM | [11] 61100 nM
not listed: [12] | [14] | [15] | [16] | [17]
inactive: all other assays above

CCOC(=O)c1ccc(OCCN2C[C@H](O)[C@@H](O)[C@H](O)[C@H]2CO)cc1
not listed: [8] | [13] | [17]
inactive: all other assays above

O=c1[nH]c2ccc(Cl)cc2o1
not listed: [14] | [15] | [17]
inactive: all other assays above

C=C(C)C(=O)OCCCCCCCCCCCCC
not listed: [14] | [15] | [17]
inactive: all other assays above

CC(C)=CC(=O)C=C(C)C
not listed: [14] | [15] | [17]
inactive: all other assays above

CCCCCCCC/C=C\CCCCCCCCCCCC(=O)O
not listed: [12] | [14] | [15]
inactive: all other assays above

Source: PubChem BioAssay (Tox21)
